{
  "source": "paper PMC5540273",
  "about": "(PLoS ONE, 2017);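 further: KINOMEscan kinase panel screen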",
  "data": [
    {"tested_on": "WNK3", "settings": "concentration: 1 μM, replicates: in singlicate; n = 1", "units": {"%Inh": "%"}, "values": [
      {"molecule": "Cn1cc(-c2[nH]c3cc(NC(=O)[C@H](N)C4CCCCC4)cc4c3c2C=NNC4=O)cn1", "%Inh": 0},
      {"molecule": "Nc1ncc(-c2cccnc2)c2scc(-c3ccc4c(c3)CCN4C(=O)Cc3ccccc3)c12", "note": "[GSK683281]", "%Inh": 12},
      {"molecule": "CCCCc1nn2ncccc2c1-c1ccnc(Nc2ccc(N3CCN(C)CC3)cc2)n1", "note": "[GW684941]", "%Inh": 54},
      {"molecule": "O=C(Nc1n[nH]c2cc(-c3ccoc3)ccc12)C1CC1", "note": "[SB-738481]", "%Inh": 0},
      {"molecule": "Cl.c1ccc(-c2ccc3c(Nc4ccc5[nH]ncc5c4)ccnc3c2)nc1", "note": "[GW440137]", "%Inh": 19},
      {"molecule": "Cn1cc(-c2ccc3c(c2)CCN3C(=O)Cc2cccc(Cl)c2)c2c(N)ncnc21", "note": "[GSK2606590]", "%Inh": 25},
      {"molecule": "COc1cccc(-c2ccc3c(NC(=O)C4CC4)n[nH]c3n2)c1", "note": "[SB-710903]", "%Inh": 66},
      {"molecule": "Nc1ncc(-c2ccc3nccc(-c4ccncc4)c3c2)cc1S(=O)(=O)N1CCOCC1", "note": "[GSK1627798]", "%Inh": 4},
      {"molecule": "COc1cc(Nc2nccc(N3CCC(NC(=O)Nc4cccc(C(C)=O)c4)C3)n2)cc(OC)c1OC", "note": "(stereo not drawn) [GSK1379753]", "%Inh": 59},
      {"molecule": "COCCOCCOc1cc2ncc3c4ccc(C#N)cc4[nH]c3c2cc1OC", "%Inh": 0},
      {"molecule": "COc1ccc(Nc2nccc(NCCNC(=O)c3cc4ccccc4s3)n2)cc1", "note": "[GSK1379896]", "%Inh": 10},
      {"molecule": "COC(=O)Nc1nc2cc(Oc3ccc(NC(=O)Nc4cc(C(F)(F)F)ccc4F)cn3)ccc2[nH]1.Cl.Cl", "note": "[GW681170]", "%Inh": 22},
      {"molecule": "O=C(Nc1n[nH]c2nc(-c3ccc(O)cc3)ccc12)C1CC1", "note": "[SB-710363]", "%Inh": 0}
    ]},
    {"tested_on": "WNK4", "settings": "concentration: 1 μM, replicates: in singlicate; n = 1", "units": {"%Inh": "%"}, "values": [
      {"molecule": "Nc1n[nH]c2cnc(-c3ccccc3)cc12", "note": "[SB-642124]", "%Inh": 38},
      {"molecule": "CN(c1ccc(NC(=O)Nc2cc(C(F)(F)F)ccc2F)cc1)c1ccnc(Nc2ccc(S(N)(=O)=O)cc2)n1", "note": "[GW809893]", "%Inh": 0},
      {"molecule": "CC(C)c1nc(-c2cccc(NS(=O)(=O)c3c(F)cccc3F)c2F)c(-c2ccnc(Nc3ccc(N4CCOCC4)nc3)n2)s1", "note": "[GSK2008607]", "%Inh": 59},
      {"molecule": "O=C(Nc1cccc(-c2nn3ncccc3c2-c2ccnc(Nc3ccccc3)n2)c1)c1c(F)cccc1F", "note": "[GSK198271]", "%Inh": 0},
      {"molecule": "O=C(Nc1ccccc1F)NC1CCN(c2ccnc(Nc3ccc(F)cc3)n2)CC1", "note": "[GSK1379800]", "%Inh": 34},
      {"molecule": "Cl.c1ccc(-c2ccc3c(Nc4ccc5[nH]ccc5c4)ccnc3c2)nc1", "note": "[GW440138]", "%Inh": 55},
      {"molecule": "COc1ccc(CNC(=O)NC2CCN(c3ccnc(Nc4ccc(F)cc4)n3)CC2)cc1", "note": "[GSK1379788]", "%Inh": 27},
      {"molecule": "CN(C)Cc1ccc(-c2ccc3c(Nc4ccc(Oc5ccccn5)cc4)ccnc3c2)o1", "note": "[GW567148]", "%Inh": 19},
      {"molecule": "CNC(=O)c1ccccc1Nc1nc(Nc2ccc(N3CCOCC3)cc2)ncc1Cl.Cl", "note": "[GSK1576028]", "%Inh": 0},
      {"molecule": "CCS(=O)(=O)c1ccc(OC)c(Nc2nccc(-c3c(-c4cccc(NC(=O)c5c(F)cccc5F)c4)nn4ncccc34)n2)c1", "note": "[GSK326180]", "%Inh": 14},
      {"molecule": "c1ccc(Oc2ccc(Nc3ccnc4cc(-c5ccc(CNCCN6CCOCC6)o5)ccc34)cc2)nc1", "note": "[GW567145]", "%Inh": 8},
      {"molecule": "Cc1ccc(C)c(NC(=O)NC2CCN(c3ccnc(Nc4ccc(F)cc4)n3)C2)c1", "note": "(stereo not drawn) [GSK1379720]", "%Inh": 48},
      {"molecule": "CCn1c(-c2nonc2N)nc2c(C#CC(C)(C)O)ncc(OCCCCN)c21.O=C(O)C(F)(F)F.O=C(O)C(F)(F)F", "note": "[GSK507274]", "%Inh": 3},
      {"molecule": "COc1cc2c(cc1OCCN1CCNCC1)ncc1c3ccc(C#N)cc3[nH]c21", "%Inh": 9},
      {"molecule": "COc1cccc(C(=O)Nc2cccc(Oc3ccc4nc(NC(=O)C5CC5)cn4n3)c2)c1", "%Inh": 0},
      {"molecule": "FC(F)(F)c1ccc(/C=C/c2cncnc2Nc2ccc3[nH]c(Cc4ccccc4)nc3c2)cc1", "note": "[GW709199]", "%Inh": 0},
      {"molecule": "Cc1cccc(Nc2nc(N[C@H]3CCNC3)ncc2C(N)=O)c1.Cl", "note": "[GSK2197149]", "%Inh": 0},
      {"molecule": "NCCCC(NC(=O)c1cc(Br)c(-c2ccnc3[nH]ccc23)s1)c1ccccc1.O=C(O)C(F)(F)F.O=C(O)C(F)(F)F", "note": "(stereo not drawn) [GSK1287544]", "%Inh": 8},
      {"molecule": "CC(C)(C)c1ccc2nccc(Nc3cccc(O)c3)c2c1", "note": "[GW856795]", "%Inh": 0},
      {"molecule": "c1ccc(-c2n[nH]cc2Nc2ccnc3ccccc23)nc1", "note": "[GW694077]", "%Inh": 4}
    ]}
  ]
}
